Only some compounds are listed: those with a hit (about 19% of all), similar ones and a draw of the others.
HT1080 IDH1KD tx – kills HT-1080 cells with IDH1 knockdown | HT-1080 IDH1 knockdown viability, ATP luminescence, 48 h | Potency, µM (titrated, usually from 46.1 µM), for the others: at the highest dose activity, negative = toxicity, most hits filed as cytotoxic | actives 2% (n = 360,000) | AID 686971;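 note: potency is the fitted concentration of half-maximal effect; 0% = DMSO wells and -100% = cell-free medium wells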
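IDH1KD HT-1080 cells, 750/well, RPMI + 5% FBS; compound pinned after 2 h settling; 48 h, 37 °C; CellTiter-Glo luminescence; % activity normalised to DMSO and no-cell wells; curves fitted, classed by r2 and efficacy.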
IL1B secr inh – inflammasome signaling inhibition, IL-1 beta readout | THP-1 LPS/ATP IL-1B secretion, AlphaLISA, 16 h; hits give low values | activity change, % at 57.5 µM | actives 4.7% (n = 360,000); in the data active = activity change below about -50%; inconclusive = mostly about -30% to -49%
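THP-1 cells pretreated 1 hr with compounds (up to 57.5 uM final), then stimulated with LPS (250 ng/mL final) plus ATP (1.25 mM final); secreted IL-1B measured by AlphaLISA after 16 hr, decreased signal indicating inhibition.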
TDP1 cell noCPT – qHTS for Inhibitors of human tyrosyl-DNA phosphodiesterase 1 (TDP1): qHTS in cells in absence of CPT; AID 686978, 2013; Potency, µM (doses to about 46.2 µM), inactives show top-dose activity change, negative = growth inhibition, hits mostly inhibitors; DT40 Tdp1-/- hTDP1 cells, no CPT, ATP luminescence, 48 h; actives 15% (n = 420,000); note: potency is the fitted concentration of half-maximal effect; nearly all actives have a fitted effect of over 55% in size
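Readout: luminescence from CellTiter-Glo after 30 min in the dark at RT. Cells: DT40 Tdp1-/- with stable hTDP1, 400/well. Exposure: compounds alone, ≥48 hr, 37 °C.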
HT1080NT lethal – kills 2HG-producing HT-1080-NT fibrosarcoma cells; actives 1.6% (n = 360,000); Potency, µM (titrated, usually from 46.1 µM), for the others: at the highest dose activity, negative = less viability, actives largely listed as cytotoxic; HT-1080-NT fibrosarcoma viability, CellTiter-Glo ATP luminescence, 48 h; AID 686970;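 note: NT is the 2HG producing partner of a matched IDH1 knockdown line; potency is the fitted concentration of half-maximal effect; 0% = DMSO-treated cells and -100% = media-only wells without cells; nearly all actives have a fitted effect of over 55% in size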
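Luminescent CellTiter-Glo readout after 48 hours of compound exposure at 37 degrees C defined viability of HT-1080-NT cells. Activity was normalized to DMSO wells and cell-free media wells; concentration-response curves were fitted and assigned curve classes.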
DT40 TDP1 CPT – DT40-hTDP1 cell growth loss with CPT; actives 12% (n = 420,000); Potency, µM (series often up to 46.2 µM), without a hit: at the highest dose activity change, negative = growth inhibition, hits mostly inhibitors; chicken DT40 Tdp1-/-;hTDP1 cells + 20 nM CPT, ATP luminescence, 48 h; AID 686979; note: potency is the fitted concentration of half-maximal effect; nearly all actives have a fitted effect of over 55% in size
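Chicken DT40 Tdp1-/- cells stably complemented with human TDP1 were seeded at 400 cells/well in medium containing 20 nM camptothecin, exposed to pin-transferred compounds, and grown at 37 °C for at least 48 hr. Viability was read as ATP luminescence.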
Numbers without * were called inactive; ? = inconclusive; nt = not tested or not shown; [ ] = dose if it differs, or a comment. Unless noted, calls come from the whole dose curve; as a rule, active = well fitted curve in the direction sought with a large enough effect; inconclusive = small, poorly fitted or top-dose-only effect, or another doubt; inactive = no such curve, though single readings can be large; an effect the other way counts as inactive or inconclusive. Unless noted, % is set by controls: 0 for no effect and ±100 for the full control effect.

SMILES	HT1080 IDH1KD tx	IL1B secr inh	TDP1 cell noCPT	HT1080NT lethal	DT40 TDP1 CPT
Fc1ccc2c(c1)C(c1ccncc1)=NNC(c1cccnc1)=N2	-8.4%	-20.8	19.7%	0.0%	-21.8%
Cc1ccc(NC(=O)Cn2c(=O)ccc3cc(S(=O)(=O)N4CCC(C)CC4)ccc32)cc1Cl	nt	nt	6.51µM*	nt	11.6µM*
Cc1sc(NC(=O)CN2CCN(c3ccccn3)CC2)c(C#N)c1C	-2.9%	-6.7	-9.9%	-7.9%	-22.3%
O=C(c1ccc(F)cc1)N1CCN(c2ccc([N+](=O)[O-])c(N3CCCCC3)c2)CC1	-0.6%	-23.3	23.1µM*	4.2%	?
O=C(NCc1ccco1)c1ccc2c(=O)n(Cc3ccco3)c(SCC(=O)N3CCCC3)nc2c1	-7.4%	-13.4	?	-10.6%	25.9µM*
CC(C)(C)c1ccc(C(=O)NCC(c2cccnc2)N2CCc3ccccc3C2)cc1 (stereo not given)	nt	nt	1.84µM*	nt	2.31µM*
COc1ccc2[nH]c(=O)c(CN(Cc3ccccc3)Cc3nnnn3CC3CCCO3)cc2c1 (stereo not given)	-14.5%	-0.1	?	-23.1%	?
O=C(CN1CCN(C(=O)c2ccco2)CC1)Nc1cc(S(=O)(=O)N2CCCC2)ccc1Cl	-8.4%	-15.9	6.51µM*	-2.7%	?
O=C(NCc1cccc(Br)c1)C1CC(c2ccccc2[N+](=O)[O-])=NO1 (stereo not given)	-9.1%	29.2	?	-5.4%	?
CC(C)(C)NC(=O)C(c1c[nH]c2ccccc12)N(C(=O)Cn1nnc(-c2ccc(F)cc2)n1)c1cccc(O)c1 (stereo not given)	?	?	20.6µM*	-20.2%	?
Cc1cccc(C(=O)NCC(=O)OCC(=O)N(C)CC(=O)Nc2ccc(F)cc2)c1	-1.9%	9.5	-11.2%	0.9%	-21.5%
CCOC(=O)C1=C(C)NC(C)=C(C(=O)OCC)C1c1ccncc1	-0.2%	0.0	?	-2.8%	?
CCC(C)NCCOCCOc1ccc(Cl)cc1Br (stereo not given)	?	-79.9*	?	20.6µM*	?
Cc1ccc(CNC(=O)C2CCN(C(=O)c3cnn(-c4ccccc4)c3-n3cccc3)CC2)cc1	nt	nt	9.2µM*	nt	11.6µM*
N=c1n(CCN2CCCCC2)c2ccccc2n1CC(=O)c1ccc(Cl)c(Cl)c1	20.6µM*	nt	?	20.6µM*	?
NS(=O)(=O)c1ccc(N2N=C(c3ccc(Br)cc3)CC2c2ccc(F)cc2)cc1 (stereo not given)	11.6µM*	-75.9*	?	6.51µM*	?
Cn1c(N)c(C(=O)COC(=O)CSc2cccc3cccc(Cl)c23)c(=O)n(C)c1=O	23.7%	9.0	-27.6%	8.5%	-17.9%
O=C(OCc1ccccc1)/C(=C/c1cccc2ccccc12)NC(=O)c1ccccc1	6.8%	15.4	?	5.7%	6.8%
Nc1nc(-c2cc3ccccc3o2)cs1	-2.4%	-75.3*	-16.0%	6.4%	6.1%
CC(C)CN1CCC(Oc2cccc(C(=O)NCCc3ccccc3)c2)CC1	5.7%	-9.5	-10.2%	-2.6%	-1.1%
COc1ccc(C(=O)N(Cc2ccccc2)c2cccc(C)c2)c(OC)c1OC	-1.1%	-9.9	?	-0.7%	?
OCCOc1ccc(CN2CCCC(N3CCN(c4ccc(F)cc4)CC3)C2)cc1 (stereo not given)	6.0%	0.0	-4.3%	-3.7%	-10.6%
Cc1cc(C)c(NC(=O)c2ccccc2C(=O)c2ccccc2)c(C)c1	-9.6%	-13.0	-27.5%	-5.2%	6.7%
CC(C)CN(C(=O)COC(=O)C12CC3CC(CC(C3)C1)C2)c1c(N)n(Cc2ccccc2)c(=O)[nH]c1=O	?	2.9	10.3µM*	?	?
Cc1ccc(C2CC2c2n[nH]c(=S)n2-c2cccc(C)c2)cc1 (stereo not given)	?	38.1	16.4µM*	-16.8%	?
SMILES	HT1080 IDH1KD tx	IL1B secr inh	TDP1 cell noCPT	HT1080NT lethal	DT40 TDP1 CPT
CCCCNC(=O)C1CCCN1C(=O)Nc1cccc(OC)c1 (stereo not given)	9.6%	33.3	1.2%	10.2%	-20.3%
COc1ccc(CN(C)C(=O)c2ccc(COc3ccccc3)cc2)c(OC)c1	-11.4%	-8.4	9.2µM*	-8.2%	18.4µM*
COc1ccccc1-c1nn(CCC(=O)Nc2ccc(C)cc2)c2nc(C)cc(C)c12	nt	nt	13µM*	nt	?
CC/C(=N/N=C(\CC)c1ccccc1)c1ccccc1	1.2%	2.6	?	4.9%	-10.0%
CC(C)=CCC/C(C)=C/CC/C(C)=C/CC/C=C(\C)CC/C=C(\C)CCC=C(C)C	nt	nt	-25.4%	nt	-2.6%
O=C1CC[C@@H](C(=O)N[C@H]2C[C@@H]2c2ccccc2)N1	nt	nt	-14.5%	nt	0.4%
CNC(=S)N=Nc1c(O)[nH]c2ccc(C(C)C)cc12	-1.5%	0.0	18.4µM*	1.4%	?
O=C(CCc1nc2ccccc2c(=O)[nH]1)Nc1ccc(F)c([N+](=O)[O-])c1	-20.8%	7.2	?	0.0%	?
COc1ccc2[nH]c(N=Nc3ccccc3C)c(O)c2c1	-1.4%	-2.9	?	-3.3%	?
COc1cccc(OCC(=O)NNC(=O)c2ccc3ccccc3c2)c1	3.9%	3.5	22.4%	4.9%	4.6%
Cc1cc(=O)oc2ccc(OCC(=O)N3CCC(C)CC3)cc12	-3.7%[9.24 µM]	-11.8	25.9µM*	-4.9%	?
COc1cccc(NS(=O)(=O)c2ccc3[nH]cc(C(=O)NC4CC4)c(=O)c3c2)c1	?	-6.9	?	?	-27.0%
CCc1ncc(CN2CCCC(C(=O)Nc3cccc(-c4cccc(C)c4)c3)C2)cn1 (stereo not given)	-20.2%	-6.8	?	1.5%	?
CN(C)S(=O)(=O)c1ccc(C(=O)Nc2nnc(-c3ccc4c(c3)CCCC4)o2)cc1	-26.2%	3.8	5.17µM*	-28.8%	2.91µM*
COC(C/C=C/C(=O)COCc1ccccc1)OC	-20.5%	-87.1*	?	-23.0%	14.6µM*
O=C(Nc1ccc(F)cc1)c1oc2ccccc2c1NC(=O)C12CC3CC(CC(C3)C1)C2	nt	nt	?	nt	1.7%
NCc1csc(NC(=O)Nc2cccc(Cl)c2)n1	-3.4%	0.0	?	-2.7%	?
N=C(N)N1CCc2ccccc2C1	nt	nt	-17.4%	nt	5.5%

Screening data: PubChem, National Center for Advancing Translational Sciences (NCATS)
